Sampled rows, rich in hits. Any-hit rate of the full collection: about 2.4%.
D2 antagonist: D2 dopamine receptor (human) antagonism. P14416. HEK293 TREx D2 cells, calcium flux, dopamine EC80. inhibition, % at 10 µM. actives 2% (n = 340,000). AID 485344; in the data active = inhibition above about 30%; inactive = below that, where a call was filed
Target sequence (P14416 whole entry, looked up): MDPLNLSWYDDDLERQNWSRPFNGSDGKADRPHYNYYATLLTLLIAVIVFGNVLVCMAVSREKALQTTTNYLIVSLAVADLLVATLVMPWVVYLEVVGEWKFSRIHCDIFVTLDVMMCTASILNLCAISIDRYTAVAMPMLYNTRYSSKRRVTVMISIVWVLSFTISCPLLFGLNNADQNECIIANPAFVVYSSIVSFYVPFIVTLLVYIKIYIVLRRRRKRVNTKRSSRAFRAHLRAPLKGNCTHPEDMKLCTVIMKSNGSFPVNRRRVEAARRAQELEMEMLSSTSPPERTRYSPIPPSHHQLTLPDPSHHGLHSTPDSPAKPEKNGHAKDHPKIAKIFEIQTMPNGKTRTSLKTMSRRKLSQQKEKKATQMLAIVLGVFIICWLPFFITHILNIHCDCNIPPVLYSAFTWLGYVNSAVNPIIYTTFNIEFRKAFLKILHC
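Compounds are added to dye-loaded, induced HEK293 T-REx cells coupled to calcium release via D2; after a 3 min kinetic read an EC80 dopamine stimulus is given and fluorescence is recorded for 3 more min.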
D2 PAM-1: human D2 receptor positive allosteric modulation; P14416; DiscoveRx D2 beta-arrestin cells, luminescence, 90 min; 100% = 57 uM dopamine signal; potentiation, % (test concentration not listed); actives 0.23% (n = 360,000); in the data active = potentiation above about 50%; inconclusive = mostly about 30% to 49%
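PathHunter beta-arrestin assay in DiscoveRx D2 cells. Compounds were added with an EC20 of dopamine (50 nM final) for 90 min at 37 deg C. Luminescence was read 1 h after detection reagent, with 57 uM dopamine as the EC100 control.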
D2 PAM-2: D2 dopamine receptor (human) potentiation; P14416; HEK293 T-REx D2, calcium flux, EC20 dopamine potentiation; potentiation, % at 10 µM; actives 0.34% (n = 340,000); AID 485347;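 active = potentiation over 3 SD above the plate norm, cut at about 30% in these data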
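Potentiation of an EC20 dopamine calcium response measured kinetically over 180 s, after a preceding 180 s compound-only read flagging agonists. Cells: inducible Hek293 Trex D2 line, 4000/well, cultured overnight at 30 C before dye loading.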
D2 ag-1: agonists of human D2 dopamine receptor; activation, % at 2 µM; P14416; actives 0.53% (n = 340,000); HEK293 T-REx D2 cells, calcium flux agonist mode;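 active = activation over 3 SD above normal in the single-dose calcium agonist read, cut at about 30% in these data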
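Tetracycline-induced HEK293 Trex cells with D2 receptor force-coupled to calcium signaling, plated overnight at 30 C and loaded with no-wash calcium dye. Calcium flux read kinetically for 180 s after compound addition; responses flag agonists.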
D2 ag-2: agonists of human D2 dopamine receptor (beta-arrestin); P14416; DiscoveRx PathHunter D2 beta-arrestin, luminescence, 90 min; 100% = 57 uM dopamine signal; activation, % (test concentration not listed); actives 0.084% (n = 360,000); AID 624465; in the data active = activation above about 40%; inconclusive = between about 15% and that limit
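Agonist mode: compounds alone added to overnight-plated D2 PathHunter cells for 90 min at 37 C, with 57 uM final dopamine (EC100) defining full response. Beta-arrestin recruitment detected by chemiluminescent reagent, read after 1 h at ambient temperature.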
Of the large screens only hits and unclear results are named; the others gave an inactive call; ! = not confirmed by another sample.

Cc1ccc2oc(-c3cc(NC(=O)c4ncn[nH]4)ccc3O)nc2c1	D2 PAM-2 31
O=C(COC(=O)/C=C/c1cccc(F)c1)NNC(=O)c1ccccc1	D2 antagonist 45.4
COc1cccc(OCC(=O)Nc2ccc(OC)c(OC)c2)c1	D2 PAM-2 32
CNC(=S)NC1CC2CCCC(C1)N2Cc1ccc(C)cc1 (stereo not drawn)	D2 antagonist 81
CCOc1ccc(OCC)c(NC(=O)CN(C)S(=O)(=O)c2ccc3c(c2)CCCC(=O)N3)c1	none (no result: D2 antagonist, D2 PAM-1, D2 ag-2)
CCN1CCN(C(=O)c2cccc(OC3CCN(S(=O)(=O)N(C)C)CC3)c2)CC1	D2 PAM-2 36.0
O=C1[C@H](Cc2ccccc2)NCC=CC[C@@H](c2ccc(Cl)cc2)N1Cc1ccccc1	none (no result: D2 antagonist, D2 PAM-2, D2 ag-1)
Cc1cc(Br)ccc1OCCCCN1CCC(C)CC1	D2 antagonist 35
N/C(Cc1ccc(Cl)c(Cl)c1)=N\OC(=O)c1ccc(Br)o1	D2 PAM-1 60, D2 ag-2 inconclusive
Cn1c(CN2CCCCC2)c(C#N)c2ccccc21	D2 antagonist 46
O=C(CN1CCC(NC(=O)c2ccco2)CC1)Nc1ccccc1C(F)(F)F	D2 antagonist 50
CCCOc1ccc(-c2c(C(=O)N/N=C/c3ccc(C)o3)nnn2-c2nonc2N)cc1	D2 PAM-2 90
CCOc1ccc(OCCOCCN2CCc3ccccc3C2)cc1	D2 antagonist 68.4
O=C(N1CCOCC1)n1nnc2ccccc21	none
COc1ccccc1C(=O)Nc1cc(Cl)ccc1O	none
Cc1ccc(-c2nn(-c3ccccc3)cc2C(=O)NCCCN2CCOCC2)cc1	D2 antagonist 31
CC(C)(C)NC(=O)Cn1cc(S(=O)(=O)Cc2ccccc2Cl)c2ccccc21	none (no result: D2 antagonist, D2 PAM-1, D2 ag-2)
O=C(c1cncc(Br)c1)N1CCN(S(=O)(=O)c2ccccc2)CC1	none
CCCn1cnc2c(oc3ccccc32)c1=O	none
CCCS(=O)(=O)NC(=O)C1(C)CCN(C(=O)c2cc(C(C)(C)C)nn2C)C1 (stereo not drawn)	none (no result: D2 antagonist, D2 PAM-2, D2 ag-1)
COc1ccc(NC(=O)C2=CC(c3ccc(C)cc3)=NS(=O)(=O)N2C)cc1OC	none
COC(=O)[C@@H]1[C@H]2C[C@H]3c4[nH]c5ccccc5c4CCN3C[C@@H]2CC[C@@H]1O	D2 antagonist 58
O=C(CN1CCCN(Cc2ccc(F)cc2Cl)C1=O)NC1CCCCCCC1	none
O=C(CN1CCCCCC1)Nc1ccc(Br)cn1	D2 antagonist 41
CCCN1C2CCCC1CC(NC(=O)c1ccccc1)C2 (stereo not drawn)	D2 antagonist 30.1
Cc1ccc(Cl)cc1NC(=O)c1cc(S(=O)(=O)N2CCCCCC2)cn1C	none (no result: D2 antagonist, D2 PAM-1, D2 ag-2)
CC(C)CC(=O)Nc1ccc(C(=O)CN2C(=O)NC3(CCOc4ccccc43)C2=O)cc1 (stereo not drawn)	D2 PAM-2 33
Cc1ccc(C)n1CCN1CCN(C(=O)c2ccc(Cl)cc2)CC1	none
COc1ccc(NC(=O)CN(C)C(=O)c2csc3c2CCCC3)cc1	none
COC(=O)CCC(=O)OC	none (no result: D2 antagonist, D2 PAM-2, D2 ag-1)
Cc1nc2nc[nH]n2c(=O)c1NC(=O)CC12CC3CC(CC(C3)C1)C2	D2 PAM-2 31!
CC(C)NC(=O)N(C)C[C@H]1Oc2ccc(NS(=O)(=O)c3cn(C)cn3)cc2C(=O)N([C@H](C)CO)C[C@@H]1C	none (no result: D2 antagonist, D2 PAM-2, D2 ag-1)
Cc1sc2ncn(CC(=O)NCc3ccccn3)c(=O)c2c1S(=O)(=O)N1CCOCC1	D2 PAM-2 49
Cc1ccccc1C(=O)NNC(=O)c1ccoc1C	none (no result: D2 antagonist, D2 PAM-2, D2 ag-1)
CC1CCN(CCCCOc2cccc(Br)c2)CC1	D2 antagonist 92
COc1ccc(NC(=O)C(c2ccc(OC)cc2)N(C)C(=O)CNC(C)=O)cc1 (stereo not drawn)	D2 antagonist 38
Cc1cc(C)nc(SCc2ccc(C(=O)N/N=C/c3cccc(O)c3O)cc2)n1	D2 PAM-1 59
O=C(CNC(=O)c1ccccc1Cl)NC1CCN(Cc2ccccc2)CC1	none
CC(C)CNC(=O)NC(=O)COc1ncnc2sccc12	D2 antagonist 37
CC(C)C(NC(=O)CN(c1cccc(F)c1)S(C)(=O)=O)C(C)C	D2 antagonist 39
Cc1ccc(S(=O)(=O)N2CCC(C(=O)NCCc3ccccn3)CC2)cc1	D2 antagonist 43
COC(=O)c1ccc(NC(=O)CN2CCN(CCO)CC2)cc1	D2 antagonist 33
COc1ccc2c(CN3CCCC3)cc(=O)oc2c1	none (no result: D2 antagonist, D2 PAM-2, D2 ag-1)
CCN(CC)CCCOC(=O)C(c1ccccc1)c1ccccc1	D2 antagonist 49.7
CN(CCOc1ccc(Cl)c(Cl)c1)Cc1ccccc1	D2 antagonist 65
CCCn1c(SCC(=O)c2ccc3c(c2)OCCO3)nc2c1c(=O)n(C)c(=O)n2C	D2 antagonist 31
COc1cc(OC)cc(C(=O)Nc2nc(-c3nnn(-c4ccc(F)c(Cl)c4)c3C)ns2)c1	none (no result: D2 antagonist, D2 PAM-1, D2 ag-2)
COc1ccc2[nH]c3c(c2c1)CCN1C(=O)N([C@@H](C)C(=O)NC2CC2)C(=O)[C@]31C	D2 ag-1 30
Cn1c(=O)c(C(=O)CN2CCOCC2)c(N)n(Cc2ccccc2)c1=O	none
O=C(COC(=O)CCc1c[nH]c(=O)[nH]1)Nc1cccc(Cl)c1	D2 antagonist 35.0
O=C1CCCCCN1CSc1nc2ccccc2s1	D2 PAM-2 36
Cc1ccc(Cl)cc1NC(=S)N(CCCN1CCN(C)CC1)Cc1ccco1	D2 antagonist 71
COc1ccc(NC(=O)CSc2nc(O)cc(=O)n2-c2ccc(OC)cc2)cc1	D2 PAM-2 39.6
CCOC(=O)CNC=C(C(=O)OCC)C(=O)OCC	none
COc1ccccc1NC(=O)c1nnn(CC(=O)Nc2ccccc2)c1N	none
COc1ccc2c(c1)Sc1ccccc1N2CCN(C)C	D2 antagonist 40 (no result: D2 PAM-2)
Cc1ccc(/C=N/NC(=O)C2CC(=O)N(c3ccccc3)C2)s1 (stereo not drawn)	none
COc1ccc(SC[C@H](Cc2ccccc2)N2CC[C@@H](O)CCC2=O)cc1	none
CCCOc1ccc(F)cc1-c1cc(C(=O)NCc2cccc(Cl)c2)[nH]n1	none (no result: D2 antagonist, D2 PAM-2, D2 ag-1)
COc1ccccc1OCc1ccc(C(=O)NN)o1	D2 antagonist 76
Cc1cc(NC(=O)c2ccccc2Cl)no1	none
Cc1ccc(CC2C(=O)N(CC(=O)O)C(=O)C2C)cc1 (stereo not drawn)	D2 antagonist 30.9
CCCCNCCOCCOc1ccc(C)cc1[N+](=O)[O-]	none
Cc1cc(Br)ccc1NC(=O)CCS(=O)(=O)c1cccc2nsnc12	none (no result: D2 antagonist, D2 PAM-1, D2 ag-2)

Screening data from PubChem.
